The list is not random: actives were taken first. Their share in the collection is about 7.9%.
SW480 rereplic = DNA re-replication induction in SW480 cells. SW480 DNA re-replication, Hoechst DNA content imaging, 48 h. Potency, µM (highest dose often 46.1 µM), actives largely listed as activators. hit rate 1.8% among 340,000. AID 624297; also: nearly all actives have a fitted effect of over 55% in size
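Quantitative HTS format with DMSO vehicle controls; 48 hr drug incubation at 37 C, then 40 min Hoechst staining and scanning imager measurement at 405 nm excitation.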
KB-3-1 tox = KB-3-1 parental cell cytotoxicity | KB-3-1 viability, CellTiter-Glo ATP luminescence, 72 h | Potency, µM (highest dose often 46.1 µM), most hits filed as cytotoxic | hit rate 1.4% among 400,000 | AID 1347075; also: nearly all actives have a fitted effect of over 60% in size
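KB-3-1 cells, DMEM (no phenol red) + 10% FBS; compound by pin transfer, 72 h, 37 °C. Readout: CellTiter-Glo luminescence after 10 min. Data normalized, curve-fitted.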
KB-V1 MDR tox = kills drug-selected multidrug resistant KB-V1 cells | KB-V1 MDR cells viability, CellTiter-Glo, 72 h | Potency, µM (titrated, usually from 46.1 µM), actives largely listed as cytotoxic | hit rate 3.4% among 400,000 | AID 1347076; also: nearly all actives have a fitted effect of over 60% in size
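Potencies derive from concentration-effect curves fitted to normalized luminescence (CellTiter-Glo) of KB-V1 cells treated for 72 h at 37 degrees C in phenol-red-free DMEM containing 10% FBS.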
MCF10A rereplic = inducers of DNA re-replication in MCF 10A breast cells; MCF 10A DNA re-replication, Hoechst nuclear intensity, 48 h; Potency, µM (series often up to 46.1 µM), actives largely listed as activators; hit rate 2.9% among 350,000; AID 624296; also: nearly all actives have a fitted effect of over 50% in size
HT1080-NT tox = kills 2HG-producing HT-1080-NT fibrosarcoma cells; hit rate 1.6% among 360,000; Potency, µM (doses to about 46.1 µM), actives largely listed as cytotoxic; HT-1080-NT fibrosarcoma viability, CellTiter-Glo ATP luminescence, 48 h;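 also: NT is the 2HG producing partner of a matched IDH1 knockdown line; nearly all actives have a fitted effect of over 55% in size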
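Read-out is CellTiter-Glo luminescence after 10 minutes at room temperature, following 48 hours' compound treatment of HT-1080-NT cells (750 cells/well, RPMI, 5% FBS, 37 degrees C).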
HT1080 IDH1KD tx = toxicity to HT-1080 IDH1 knockdown cells (counter line). HT-1080 IDH1 knockdown viability, ATP luminescence, 48 h. Potency, µM (series often up to 46.1 µM), actives largely listed as cytotoxic. hit rate 2% among 360,000. AID 686971
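Knockdown cells (IDH1KD HT-1080) received compounds 2 h after plating at 750 cells/well and were kept 48 h at 37 °C in 5% FBS RPMI. A CellTiter-Glo luminescence read gave % activity for curve fitting.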
Each line names hits and unclear results; the compound was inactive in the other large screens; ! = not confirmed by another sample. Calls follow the shape of the dose curve; as a rule, active = well fitted curve in the direction sought with a large enough effect; inconclusive = small, poorly fitted or top-dose-only effect, or another doubt; inactive = no such curve, though single readings can be large; an effect the other way counts as inactive or inconclusive.

CC(C)Cc1cc(CN2CCC(CO)(Cc3cccc(C(F)(F)F)c3)CC2)[nH]n1	SW480 rereplic inconclusive, KB-3-1 tox inconclusive, HT1080-NT tox inconclusive, HT1080 IDH1KD tx inconclusive
CCc1cccc(C)c1NC(=O)CN1C(=O)c2ccccc2S1(=O)=O	none
Cc1nc(C(=O)NCC(=O)c2ccccc2)c(C(F)(F)F)o1	SW480 rereplic inconclusive
NC(Cc1ccc(C(F)(F)F)cc1)c1csc(Nc2ccccn2)n1 (stereo not given)	HT1080-NT tox 20.6µM, HT1080 IDH1KD tx inconclusive (no result: SW480 rereplic, MCF10A rereplic)
C[C@H](NC(=O)c1cc2c([nH]c3ccccc32)c(-c2ccccc2)n1)C(=O)O	KB-V1 MDR tox inconclusive
Cc1cccc(-c2ocnc2C(=O)Nc2ncc(C)s2)c1	none (no result: SW480 rereplic, MCF10A rereplic)
CCc1c(C)[nH]n(-c2nc(-c3cccc([N+](=O)[O-])c3)cs2)c1=O	KB-3-1 tox inconclusive, KB-V1 MDR tox 16µM
O=C(N/N=C/c1ccc(-c2ccc([N+](=O)[O-])cc2)o1)[C@H]1C[C@@H]1c1ccccc1	SW480 rereplic 8.2µM, MCF10A rereplic 23µM
COc1ccccc1NC(=O)Nc1nc(C(N)Cc2ccc(C(F)(F)F)cc2)cs1 (stereo not given)	KB-3-1 tox inconclusive (no result: SW480 rereplic, MCF10A rereplic, HT1080-NT tox, HT1080 IDH1KD tx)
NS(=O)(=O)c1ccc(-c2ccc(/C=N/Nc3ccc(C(=O)O)cc3)o2)cc1	SW480 rereplic inconclusive
COc1cc([N+](=O)[O-])cc(/C=N/NC(=O)c2cccnc2)c1O	SW480 rereplic inconclusive, KB-3-1 tox inconclusive, MCF10A rereplic 6.5µM
CC(C)CCN(CCC(C)C)CC(O)Cn1c2ccccc2c(=O)c2ccccc21 (stereo not given)	SW480 rereplic inconclusive, KB-V1 MDR tox inconclusive, MCF10A rereplic 3.26µM
O=C(NC(c1ccc(Cl)cc1)c1cccnc1)C1CCN(CCOc2ccc(Cl)cc2Cl)CC1 (stereo not given)	HT1080-NT tox 18µM, HT1080 IDH1KD tx 18µM (no result: SW480 rereplic, MCF10A rereplic)
COc1ccccc1NC(=O)C(=O)NCCC1CCCCN1S(=O)(=O)c1ccc(F)cc1 (stereo not given)	none
O=C(Cc1cccc2ccccc12)Nc1nc2ccccc2[nH]1	SW480 rereplic inconclusive, KB-V1 MDR tox 18.4µM, HT1080-NT tox 12.6µM, HT1080 IDH1KD tx 12.6µM
COC(=O)C1C(c2ccc(OC)cc2)NC(=O)NC1(O)C(F)(F)Cl (stereo not given)	KB-V1 MDR tox inconclusive
COc1ccc(C(=O)NN(C)c2nc(C(F)(F)F)nc3ccccc23)cc1	SW480 rereplic inconclusive, KB-3-1 tox 0.82µM, KB-V1 MDR tox 0.73µM, MCF10A rereplic 0.033µM, HT1080-NT tox inconclusive, HT1080 IDH1KD tx 0.0065µM
Cc1ccc(C(=O)c2oc3nc(C)cc(C)c3c2N)cc1	SW480 rereplic inconclusive, KB-V1 MDR tox inconclusive, MCF10A rereplic 9.2µM
Cc1oc(C)c2c(=O)ccc3c(c12)OC(N)=C(C#N)C3c1ccccc1 (stereo not given)	MCF10A rereplic inconclusive
CC(C)c1ccc(Nc2nc(Cl)nc(NCc3ccco3)n2)cc1	SW480 rereplic 5.8µM, KB-3-1 tox inconclusive, MCF10A rereplic 23µM, HT1080-NT tox inconclusive, HT1080 IDH1KD tx inconclusive
Cc1ccnc(NS(=O)(=O)c2ccc(NC(=O)c3ccc(C)c(C)c3)cc2)n1	KB-V1 MDR tox inconclusive (no result: SW480 rereplic, MCF10A rereplic, HT1080-NT tox, HT1080 IDH1KD tx)
C=C[C@@H]1c2cc(C)ccc2N(S(=O)(=O)c2ccc(C)cc2)[C@H](c2ccc(OC(C)=O)cc2)C1(C#N)C#N	KB-3-1 tox 6.5µM!, KB-V1 MDR tox 7.3µM, MCF10A rereplic 3.3µM, HT1080-NT tox 7.3µM, HT1080 IDH1KD tx 6.5µM
Cn1nc(C(=O)Nc2ccc(Cl)c(S(=O)(=O)N3CCOCC3)c2)c2ccccc2c1=O	none
C=CCn1c(COc2cccc(C)c2)nnc1SCC(=O)NC(=O)NCc1ccco1	MCF10A rereplic 18.4µM
COc1ccc(-n2nc3cc(C)c(NC(=O)Cc4ccc(Cl)cc4)cc3n2)cc1	KB-3-1 tox inconclusive (no result: SW480 rereplic, MCF10A rereplic, HT1080-NT tox, HT1080 IDH1KD tx)
CC(Oc1ccccc1Cl)C(=O)/C=C/N(C)C (stereo not given)	KB-V1 MDR tox inconclusive, MCF10A rereplic 18.4µM, HT1080 IDH1KD tx inconclusive
Cc1ccc(-n2nnnc2SCC(=O)NCC2(N3CCOCC3)CCCCC2)c(C)c1	KB-V1 MDR tox 20.6µM, MCF10A rereplic inconclusive
CCOC(=O)C1=C(c2ccccc2)NC(N)=NC1c1ccc(OCc2ccc(Cl)cc2)c(OC)c1 (stereo not given)	SW480 rereplic inconclusive, KB-3-1 tox inconclusive, MCF10A rereplic 18µM
